Screens deposited in PubChem by National Center for Advancing Translational Sciences (NCATS).
An excerpt weighted towards active compounds, which were near 12% of everything screened.
BAZ2B block – blocks human BAZ2B; 360,000 compounds, 4.4% hits; Potency, µM (highest dose often 114 µM), inactives show at the top dose activity change, negative = inhibition, most hits filed as inhibitors; AlphaScreen BAZ2B-H3K14Ac peptide displacement; note: potency is the fitted concentration of half-maximal effect; % is set by controls: 0 for no effect and ±100 for the full control effect; nearly all actives have a fitted effect of over 60% in size
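AlphaScreen luminescence quantifies BAZ2B engagement of H3K14Ac peptide; the protein and biotinylated peptide are both at 50 nM final, buffer PBS pH 7.4 with 0.01% Tween-20, all steps at room temperature.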
PLK1 PBD inh – blocks phosphopeptide binding to human PLK1 polo-box domain; Plk1 PBD binding of FITC phosphopeptide, fluorescence polarization; Potency, µM, for inactives: max response, negative = inhibition, actives largely listed as inhibitors; 360,000 compounds, 2.8% hits; P53350; note: potency is the fitted concentration of half-maximal effect; series mostly up to about 57 µM; % is set by controls: 0 for no effect and ±100 for the full control effect; nearly all actives have a fitted effect of over 65% in size
PI5P4Ka inh – blocks human PI5P4K alpha kinase activity; P48426; PI5P4Kalpha enzyme, ADP-Glo luminescence, 60 min; active compounds read low; max response, %; 330,000 compounds, 1.2% hits; AID 652105; active = max response of -50% or lower; inconclusive = between -30% and -50%; inactive = -30% or higher; note: value at the top dose of about 77 µM; % is set by controls: 0 for no effect and ±100 for the full control effect
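Human PI5P4Kalpha with substrate in 0.038 M HEPES pH 7.4, 0.28 mM EGTA, 0.1% CHAPS, 5% DMSO; reaction started with 5 microM ATP (final), 60 min at room temperature. ADP formed read by ADP-Glo luminescence.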
G9a block – inhibitors of human histone lysine methyltransferase G9a; Q96KQ7; G9a H3K9 monomethylation, AlphaScreen, 2 h; Potency, µM (doses to about 102 µM), for the others: top-dose activity, negative = inhibition, most hits filed as inhibitors; 350,000 compounds, 8.8% hits; note: potency is the fitted concentration of half-maximal effect; % is set by controls: 0 for no effect and ±100 for the full control effect; nearly all actives have a fitted effect of over 75% in size
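Compounds were preincubated with 20 nM G9a for 15 min, after which biotinylated H3K9 peptide (500 nM) and SAM (20 uM) started a 2 h room-temperature reaction. Monomethylated product was quantified by antibody-based AlphaScreen chemiluminescence.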
JMJD2A Tudor inh – JMJD2A Tudor domain (human) inhibition. 390,000 compounds, 4.4% hits. Potency, µM (series often up to 114 µM), for inactives: at the highest dose activity change, negative = inhibition, most hits filed as inhibitors. AlphaScreen JMJD2A-Tudor / H3K4me3 peptide binding; note: potency is the fitted concentration of half-maximal effect; % is set by controls: 0 for no effect and ±100 for the full control effect; nearly all actives have a fitted effect of over 50% in size
Target sequence (O75164 whole entry, looked up, the tested form may be a part): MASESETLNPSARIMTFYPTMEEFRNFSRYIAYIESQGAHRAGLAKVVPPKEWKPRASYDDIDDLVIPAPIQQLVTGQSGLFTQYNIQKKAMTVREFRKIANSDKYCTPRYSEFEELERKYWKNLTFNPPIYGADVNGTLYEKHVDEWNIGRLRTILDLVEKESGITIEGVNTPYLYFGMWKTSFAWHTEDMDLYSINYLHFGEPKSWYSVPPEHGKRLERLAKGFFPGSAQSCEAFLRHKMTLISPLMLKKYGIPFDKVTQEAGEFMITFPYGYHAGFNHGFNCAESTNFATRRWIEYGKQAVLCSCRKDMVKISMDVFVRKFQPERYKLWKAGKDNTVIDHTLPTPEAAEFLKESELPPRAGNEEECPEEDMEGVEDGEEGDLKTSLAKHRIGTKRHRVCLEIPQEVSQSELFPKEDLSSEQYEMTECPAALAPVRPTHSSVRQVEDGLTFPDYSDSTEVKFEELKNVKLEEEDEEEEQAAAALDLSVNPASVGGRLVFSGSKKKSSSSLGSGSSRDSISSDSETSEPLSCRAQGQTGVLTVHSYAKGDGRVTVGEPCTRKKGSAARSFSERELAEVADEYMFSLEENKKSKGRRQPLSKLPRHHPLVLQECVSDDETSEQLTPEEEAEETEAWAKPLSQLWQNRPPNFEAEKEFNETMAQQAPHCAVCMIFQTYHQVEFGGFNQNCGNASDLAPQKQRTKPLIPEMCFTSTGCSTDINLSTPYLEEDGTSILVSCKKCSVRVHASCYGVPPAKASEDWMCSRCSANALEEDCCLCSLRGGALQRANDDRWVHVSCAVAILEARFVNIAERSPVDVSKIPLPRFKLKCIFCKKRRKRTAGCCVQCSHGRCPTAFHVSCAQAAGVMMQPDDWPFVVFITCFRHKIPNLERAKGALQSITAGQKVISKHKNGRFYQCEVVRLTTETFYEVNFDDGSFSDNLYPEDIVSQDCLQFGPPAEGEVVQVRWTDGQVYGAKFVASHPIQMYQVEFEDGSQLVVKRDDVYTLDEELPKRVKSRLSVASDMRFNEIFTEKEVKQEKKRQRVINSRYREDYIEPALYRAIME
HP1b chromo inh – HP1-beta chromodomain-methylated histone interaction inhibition; P83916; AlphaScreen HP1-beta / biotin-H3K9me3 peptide binding; Potency, µM (titrated, usually from 114 µM), for the others: at the highest dose activity change, negative = inhibition, usual class: inhibitors; 390,000 compounds, 0.56% hits; AID 540317; note: potency is the fitted concentration of half-maximal effect; nearly all actives have a fitted effect of over 70% in size
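AlphaScreen: HP1-beta (50 nM) preformed 30 min with biotin-H3(1-18)K9me3 peptide (50 nM) in PBS pH 7.4, 0.01% Tween-20. Compound added for 30 min at RT, then streptavidin donor/nickel chelate acceptor beads (10 ug/mL) for 30 min.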
Starred values were filed as active, the others as inactive; ! = not active in a repeat; [ ] = dose if it differs, or a comment. Unless noted, calls come from the whole dose curve; as a rule, active = well fitted curve in the direction sought with a large enough effect; inconclusive = small, poorly fitted or top-dose-only effect, or another doubt; inactive = no such curve, though single readings can be large; an effect the other way counts as inactive or inconclusive.

Screening O=C(NCc1ccc(Cl)cc1Cl)c1ccc2nc[nH]c2c1 returned BAZ2B block inconclusive, PLK1 PBD inh 6%, PI5P4Ka inh -19, G9a block inconclusive, JMJD2A Tudor inh -4% and HP1b chromo inh 19%.
For C=CCn1cccc(C(=O)Nc2ccc(SC)cc2)c1=O the results were BAZ2B block 3%, PLK1 PBD inh -3%, PI5P4Ka inh 6, G9a block -1%, JMJD2A Tudor inh -14% and HP1b chromo inh 26%.
For Cc1ccnc(NC(c2cc(C)ccc2O)c2ccc3cccnc3c2O)c1 (stereo not drawn) the results were BAZ2B block 22µM*, G9a block 10µM*, JMJD2A Tudor inh 28µM* and HP1b chromo inh 7%.
Screening O=C(NCC1COc2ccccc2O1)c1cc(S(=O)(=O)N2CCOCC2)c(Cl)cc1Cl (stereo not drawn) returned BAZ2B block 16%, PLK1 PBD inh -5%, PI5P4Ka inh -4, G9a block 32µM*, JMJD2A Tudor inh -18% and HP1b chromo inh 19%.
Screening CC(C)(C)Cc1nnc(NC(=O)CSc2ccccc2)s1 returned BAZ2B block inconclusive, PLK1 PBD inh 5.3µM*, PI5P4Ka inh -29, G9a block 4.5µM*, JMJD2A Tudor inh 56µM* and HP1b chromo inh inconclusive.
COc1ccccc1OCC(=O)Nc1ccc(N2CCOCC2)cc1N1CCOCC1 was read as BAZ2B block -8%, PLK1 PBD inh 2%, PI5P4Ka inh 7, G9a block inconclusive, JMJD2A Tudor inh 89µM* and HP1b chromo inh 8%.
Cc1cccc(Nc2nc(C#N)nc(NC3CCCC3)n2)c1 was read as JMJD2A Tudor inh 3%.
`Cc1csc2nc(COC(=O)CNC(=O)c3ccccc3Cl)cc(=O)n12` gave BAZ2B block -4%, G9a block 5%[59 µM], JMJD2A Tudor inh -4% and HP1b chromo inh 26%.
Screening CCOc1ccccc1NC(=O)CCNC(=O)N1CC(=O)Nc2ccccc21 returned PLK1 PBD inh 3% and PI5P4Ka inh -12.
Cc1cc2c(cc1S(=O)(=O)CCC(=O)N(C)Cc1ccccc1)OCC(=O)N2 was read as BAZ2B block 13µM*!, PLK1 PBD inh -25%, PI5P4Ka inh 0, G9a block 11µM*, JMJD2A Tudor inh 20µM*! and HP1b chromo inh inconclusive.
Screening COc1cc(/C=C(\C#N)C(N)=O)cc(CSc2nc3ccccc3s2)c1O returned G9a block 5µM*.
For O=C(Nc1ccc(Br)c2ccccc12)c1ccc2ccccc2c1O the results were BAZ2B block 28µM*, PLK1 PBD inh inconclusive, PI5P4Ka inh 1, G9a block 28µM*, JMJD2A Tudor inh inconclusive and HP1b chromo inh inconclusive.
`Cc1ccc(CN2CCN(Cc3ccc(Oc4ncccn4)cc3)CC2CCO)cc1` (stereo not drawn) gave BAZ2B block -11%, PLK1 PBD inh -16%, PI5P4Ka inh 1, G9a block 29%[12.7 µM], JMJD2A Tudor inh -4% and HP1b chromo inh 39%.
O=C1N(c2ccccc2)CCN1c1ccccc1 was read as BAZ2B block 10%, PLK1 PBD inh -11%, PI5P4Ka inh 6, G9a block -1%[0.501 µM], JMJD2A Tudor inh -1% and HP1b chromo inh 24%.
`CCCCn1cc(S(=O)(=O)c2ccc(OC)cc2)c(=O)c2cc(F)c(F)cc21` gave BAZ2B block -3%, G9a block 7%[59 µM], JMJD2A Tudor inh -12% and HP1b chromo inh 17%.
Screening Cc1ccc(S(=O)(=O)Nc2ccccc2N2CCOCC2)cc1 returned BAZ2B block -3%, PLK1 PBD inh 4%, PI5P4Ka inh -2, G9a block 42%, JMJD2A Tudor inh 5% and HP1b chromo inh 49%.
CC1Cc2ccccc2N1C(=O)c1cc2cccnc2n(C)c1=O (stereo not drawn) was read as BAZ2B block -3%, PLK1 PBD inh -3%, PI5P4Ka inh 0, G9a block 11%[0.501 µM], JMJD2A Tudor inh -5% and HP1b chromo inh 21%.
`CCOc1ccccc1C(=O)NCCN1CCC(n2c(=O)[nH]c3ccccc32)CC1` gave PLK1 PBD inh -24% and PI5P4Ka inh 2.
For Cc1ccc(CN2CCN(/N=C/c3cc(Br)cc(Br)c3O)CC2)c(C)c1 the results were BAZ2B block 1%, PLK1 PBD inh -9%, PI5P4Ka inh 0, G9a block 40µM*, JMJD2A Tudor inh -11%[57.1 µM] and HP1b chromo inh 51%.
For CC(=O)N1CCN(S(=O)(=O)c2cccc(C(=O)N3CCN(S(=O)(=O)c4c(C)c(C)cc(C)c4C)CC3)c2)CC1 the results were PLK1 PBD inh -5% and PI5P4Ka inh 9.
O=[N+]([O-])c1cc([N+](=O)[O-])c(Oc2c(F)cc(F)cc2F)cc1NN1CCCCC1 was read as BAZ2B block inconclusive, PLK1 PBD inh -6%, PI5P4Ka inh 5, G9a block 50µM*, JMJD2A Tudor inh inconclusive and HP1b chromo inh inconclusive.
`NC(=O)c1cc2ccc(O)cc2oc1=Nc1ccccc1` gave BAZ2B block inconclusive, PLK1 PBD inh 15µM*, PI5P4Ka inh -72*, G9a block -19%, JMJD2A Tudor inh 1%[11.4 µM] and HP1b chromo inh -5%.
O=c1c2c3c(sc2n2cnnc2n1-c1ccccc1)N(Cc1ccccc1)CCC3 was read as BAZ2B block -33%, PLK1 PBD inh 30µM*, PI5P4Ka inh -20, G9a block 13µM*, JMJD2A Tudor inh inconclusive and HP1b chromo inh 5%.
For COc1cccc(C(c2sc3nc(-c4ccco4)nn3c2O)N2CCC(C)CC2)c1 (stereo not drawn) the results were BAZ2B block inconclusive, G9a block 18µM*, JMJD2A Tudor inh -27% and HP1b chromo inh -7%.
Cc1cccc(C(=O)Nc2ccc(N3CCC(N4CCCCC4)CC3)c(C(=O)O)c2)c1 was read as BAZ2B block -14%, G9a block -32%[59 µM], JMJD2A Tudor inh -20% and HP1b chromo inh 19%.
O=C(NNS(=O)(=O)c1ccc(C(=O)NC2CCCC2)cc1)c1ccncc1 was read as BAZ2B block -30%, PLK1 PBD inh inconclusive, PI5P4Ka inh -12, G9a block 50µM*, JMJD2A Tudor inh 1.3µM* and HP1b chromo inh 20%.
For O=C(C1CCCN(Cc2ccc3c(c2)OCO3)C1)N1CCCC1 (stereo not drawn) the results were BAZ2B block 56µM*, PLK1 PBD inh 3%, PI5P4Ka inh -6, G9a block 10µM*, JMJD2A Tudor inh 40µM* and HP1b chromo inh inconclusive.
